In publication PMC4336329 (PLoS ONE, 2015):
The campaign covered roughly 310,000 compounds. About 2,200 (0.71%) showed an effect of 50% or more. The effect is printed as a negative number. The sample holds strong results, similar compounds and a random draw of the others, so the mix is not that of the screen.

target: human ether-à-go-go-related gene (hERG) potassium channel (human, UniProt Q12809); experiment: primary screen, population patch clamp on CHO cells stably expressing hERG; higher = less effect of the substance
Sequence (Q12809 whole entry, looked up): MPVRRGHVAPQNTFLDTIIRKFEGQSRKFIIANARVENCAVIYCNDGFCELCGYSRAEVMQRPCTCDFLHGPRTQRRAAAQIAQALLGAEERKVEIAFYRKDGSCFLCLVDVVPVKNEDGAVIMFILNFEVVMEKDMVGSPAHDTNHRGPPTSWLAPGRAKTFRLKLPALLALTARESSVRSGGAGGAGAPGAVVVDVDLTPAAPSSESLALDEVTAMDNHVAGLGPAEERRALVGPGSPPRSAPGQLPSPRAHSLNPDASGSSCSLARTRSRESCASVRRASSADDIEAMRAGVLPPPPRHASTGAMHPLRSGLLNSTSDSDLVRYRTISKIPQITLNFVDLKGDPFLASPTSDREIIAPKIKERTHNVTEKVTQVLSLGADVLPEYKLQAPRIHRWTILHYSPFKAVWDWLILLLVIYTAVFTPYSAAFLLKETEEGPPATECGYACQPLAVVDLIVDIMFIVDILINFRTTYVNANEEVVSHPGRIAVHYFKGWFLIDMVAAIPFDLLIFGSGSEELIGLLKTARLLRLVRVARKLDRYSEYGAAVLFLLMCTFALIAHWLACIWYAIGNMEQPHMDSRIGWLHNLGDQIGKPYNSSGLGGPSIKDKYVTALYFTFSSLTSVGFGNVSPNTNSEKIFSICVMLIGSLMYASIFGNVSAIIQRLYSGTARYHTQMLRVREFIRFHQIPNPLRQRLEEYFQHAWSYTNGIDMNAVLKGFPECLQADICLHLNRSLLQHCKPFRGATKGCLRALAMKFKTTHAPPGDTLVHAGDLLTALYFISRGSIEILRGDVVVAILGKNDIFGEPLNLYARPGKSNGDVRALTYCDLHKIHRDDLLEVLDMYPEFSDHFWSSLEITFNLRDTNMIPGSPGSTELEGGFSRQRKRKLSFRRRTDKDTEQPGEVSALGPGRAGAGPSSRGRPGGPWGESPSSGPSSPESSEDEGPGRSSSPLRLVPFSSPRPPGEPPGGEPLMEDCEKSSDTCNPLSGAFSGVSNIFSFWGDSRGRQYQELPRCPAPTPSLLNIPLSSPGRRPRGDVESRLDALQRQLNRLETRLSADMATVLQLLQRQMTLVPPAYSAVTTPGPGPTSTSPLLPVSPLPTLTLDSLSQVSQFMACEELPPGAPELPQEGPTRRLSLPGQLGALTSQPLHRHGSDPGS

| Structure (SMILES) | hERG current change (%, negative = inhibition) at 1uM |
| --- | --- |
| Cc1ccc(C(OCC(O)CNCc2ccc(F)cc2)c2ccccc2)cc1.O=C(O)C(=O)O (stereo not shown) | -75.4% |
| Cc1ccc(Cn2ncc3c(NCCN(C)C)ncnc32)cc1 | 1.2% |
| COCCN1Cc2cccc(C(=O)NCc3ccccc3OC)c2C1=O | 3.2% |
| CC(Oc1ccc(Br)cc1)C(=O)NC1CCN(Cc2ccccc2)CC1 (stereo not shown) | -59.6% |
| CC(=O)Nc1ccc(NC(=O)CSc2nccn2Cc2ccccc2)cc1 | 10.5% |
| CCCCN(C)Cc1c(C)[nH]c2c(ccc3ccccc32)c1=O | -56.1% |
| CC(C)(C)C(=O)Nc1scc(-c2ccc(-c3ccccc3)cc2)c1C(=O)O | 21.8% |
| O=C(c1cccc(C(F)(F)F)c1)C1CCCN(Cc2ccccc2O)C1 (stereo not shown) | 13.2% |
| COc1cc(CN2CCC(C)CC2)ccc1OCc1ccccc1.O=C(O)C(=O)O | -3.21% |
| COC(=O)C1CCN(Cc2cc(=O)oc3cc(OC)ccc23)CC1 | -1.21% |
| CC1CCN(CCCCOc2ccccc2F)CC1.O=C(O)C(=O)O | 7.61% |
| O=C(NNc1ccccc1F)c1ccccc1 | 2.87% |
| COc1ccc(N2CCN(C(C)C(=O)N(C)Cc3ccccc3)CC2)cc1 (stereo not shown) | -10% |
| CSc1ccc(/C=C(/NC(=O)c2ccccc2)C(=O)NCCCn2ccnc2)cc1 | -15.6% |
| Cc1cc(C(=O)NN=C(Cc2ccccc2)Cc2ccccc2)c(C)o1 | 4.29% |
| CC(Sc1nc2ccccc2n1C)C(=O)Nc1ccc(N2CCOCC2)cc1 (stereo not shown) | 6.2% |
| COc1cccc(NC(=O)CN2CCN(CC(=O)Nc3ccccc3Cl)CC2)c1 | -21.1% |
| CN1CCN(C(=O)/C(=C\c2cccs2)NC(=O)c2ccco2)CC1 | -65.2% |
| CCn1c(SCC(=O)Nc2ccccc2)nc2nc3c(cc2c1=O)COC(C)(C)C3 | -12.4% |
| CCOc1ccccc1NC(=O)c1ccc(OCC)c([N+](=O)[O-])c1 | 1.13% |
| COc1ccc(N2CCN(C(=O)CSc3ccccc3)CC2)cc1 | 12.7% |
| O=[N+]([O-])c1ccc(-n2nncc2-c2ccc(Cl)cc2)cc1 | -60.4% |
| Cc1c(C(=O)N2CCN(CCc3ccccn3)CC2)oc2ccc(F)cc12 | -61.3% |
| COc1cccc2c1OCC(CN1CCN(Cc3ccccc3)C(CCO)C1)=C2 (stereo not shown) | -4.17% |
| COc1ccc(C(=O)NC2CCN(Cc3c(F)cccc3Cl)CC2)cc1OC | 10.1% |

| Structure (SMILES) | hERG current change (%, negative = inhibition) at 1uM |
| --- | --- |
| O=C(c1cccc(C(F)(F)F)c1)N1CCN(S(=O)(=O)c2ccc(Cl)s2)CC1 | 3.68% |
| O=C(O)C(Cc1c[nH]c2ccccc12)NS(=O)(=O)c1ccc(Cl)c(C(F)(F)F)c1 (stereo not shown) | 7.86% |
| O=C1c2ccccc2C(=O)c2c1cccc2N1CCN(Cc2ccccc2)CC1 | -6.21% |
| COc1ccc(-c2nc(-c3ccc4c(c3)OCO4)[nH]c2-c2ccc(OC)cc2)cc1 | 14.7% |
| CCOC(=O)C1CCCN(C(=O)c2cc(-c3ccc(C)cc3)on2)C1 (stereo not shown) | -59.7% |
| COc1ccc(N2CCN(C(=O)c3ccc(C)c(NC(=O)c4ccco4)c3)CC2)cc1 | -53.7% |
| Cc1cc(C)n(Cc2ccccc2)c(=O)c1S(=O)(=O)c1ccccc1 | 3.34% |
| Cc1ccc(NC(=O)COc2ccccc2C(N)=O)cc1S(=O)(=O)N1CCCCCC1 | -0.137% |
| CN1CCN(c2ccccc2NC(=O)c2ccc([N+](=O)[O-])o2)CC1 | -62.4% |
| COc1cccc(/C=C2\SC(N)=NC2=O)c1OS(=O)(=O)c1ccccc1 | 2.6% |
| CCOC(=O)c1c(CSc2ccc(C)cc2)n(C)c2cc(Br)c(O)c(CN(C)C)c12.Cl.O | 18% |
| COc1cccc(/C=C/C(=O)Nc2ccc3c(c2)OCCO3)c1OC | 15.5% |
| Cc1c(C)c2cc(Cl)c(O)c(CN(C)C)c2oc1=O | 15.4% |
| CC(C)=CCN1CCC(n2nccc2NC(=O)c2ccccc2Cl)CC1 | -43% |
| CC1Cc2cc(/C(O)=C3\C(=O)C(=O)N(Cc4ccncc4)C3c3ccccc3F)ccc2O1 (stereo not shown) | 17.9% |
| C=CCn1c(SCC(=O)N2CCN(C(=O)c3ccco3)CC2)nc2sc(CC)cc2c1=O | -85.6% |
| Cc1ccc(OCc2cc(C(=O)NCC(C)(C)N3CCOCC3)no2)cc1C | 4.83% |
| Cc1cccc(C)c1NC(=O)CN1CCN(CC(=O)c2cc(C)n(C3CC3)c2C)CC1 | -0.73% |
| COc1ccc(C(=O)Nc2cccc(-c3ccc4nncn4n3)c2)cc1 | 7.11% |
| CCN(CC(=O)NCc1ccc(Cl)cc1)C(=O)CCc1ccccc1 | -19.8% |
| CN1CCCN(C(=O)c2ccc(Cl)s2)CC1 | -50.5% |
| CCN1CCN(C(=O)/C=C/c2ccc(OC)c(OC)c2)CC1 | 14.8% |
| Cc1cccn2c(=O)c3cc(C(=O)NCC4CCCO4)c(=N)n(CCc4ccccc4)c3nc12 (stereo not shown) | -84.4% |
| CCC(C)(C)NC(=O)C(c1ccco1)N(C(=O)Cn1nnc2ccccc21)c1ccc2c(c1)OCO2 (stereo not shown) | 13.9% |
